Measurements published in PubChem BioAssay.
Unmarked numbers belong to inactive results. No rule for the calls is given here.

Target: Pantothenate synthetase (Mycobacterium tuberculosis (strain ATCC 25618 / H37Rv)) (UniProt P9WIL5)
Experiment: Recombinant Mtb pantothenate synthetase (PanC) inhibitors, coupled enzyme, confirmatory (AID 375);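 also: 0% = full reaction with vehicle and 100% = no enzyme background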
Settings: coupled enzyme assay; at 10 µM, active compounds read high

Chain of Pantothenate synthetase (Mycobacterium tuberculosis (strain ATCC 25618 / H37Rv)) (P9WIL5 whole entry, looked up): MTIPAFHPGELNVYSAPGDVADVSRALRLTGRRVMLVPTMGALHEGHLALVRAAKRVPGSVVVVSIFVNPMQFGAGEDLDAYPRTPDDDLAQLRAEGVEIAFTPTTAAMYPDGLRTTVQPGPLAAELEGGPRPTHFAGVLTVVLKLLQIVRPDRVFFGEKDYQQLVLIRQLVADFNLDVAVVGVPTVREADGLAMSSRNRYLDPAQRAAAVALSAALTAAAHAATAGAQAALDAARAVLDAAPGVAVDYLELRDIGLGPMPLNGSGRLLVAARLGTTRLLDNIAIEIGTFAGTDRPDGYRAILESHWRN

| SMILES | inhibition [%] |
| --- | --- |
| O=C(NCCCN1CCOCC1)c1cc(-c2ccc(Cl)cc2)on1 | 4 |
| COC(=O)c1ccc2c(=O)n(NC(C)=O)c(=S)[nH]c2c1 | 0 |
| O=C(CCn1c(=O)sc2ccccc21)NC1=NCCS1 | 3 |
| O=c1c2ccccc2sn1-c1ccc(S(=O)(=O)N2CCCCC2)cc1 | 0 |
| COC(=O)c1c(NC(=O)CSc2nnc(-c3cccnc3)n2Cc2ccco2)sc(C)c1C | 0 |
| CS(=O)(=O)N(Cc1ccccc1)c1ccc(C(=O)N2CCOCC2)cc1 | 0 |
| CSc1nc(N)nc(SCCS(=O)(=O)c2ccc(Cl)cc2)c1C#N | 0 |
| Cc1nc2ccccc2nc1OCC(=O)Nc1cc(C(F)(F)F)ccc1N1CCOCC1 | 0 |
| CCOc1cc(-c2nc3ccccn3c2NCC2CCCO2)ccc1O (stereo unspecified) | 0 |
| COc1cccc(-c2nnc3sc(-c4ccc(C)cc4)nn23)c1 | 0 |
| CCOC(=O)C1CCN(C(=O)Nc2ccc(Cl)cc2Cl)CC1 | 0 |
| CCN(CC)S(=O)(=O)N1CCC(C(=O)NCC2COc3ccccc3O2)CC1 (stereo unspecified) | 1 |
| C=CCOc1nc2c(c(=O)n(C)c(=O)n2C)n1C | 0 |
| Cc1nc(N2CCC(C)CC2)c2c(C)c(C(=O)O)sc2n1 | 0 |
| COc1cccc(/C=N/n2cnnc2)c1OCc1ccccc1 | 0 |
| CCOc1ccccc1N(CC(=O)NC1CCCC1)C(=O)CCCC(=O)Nc1ccccn1 | 5 |
| O=C1CN(c2ccccc2F)C(=O)CN1c1ccccc1F | 0 |
| O=C(CN1C(=O)C2CC=C(Cl)CC2C1=O)Nc1ccc(C(=O)O)cc1 (stereo unspecified) | 0 |
| C=CCNC(=O)c1cc(-c2ccccc2O)on1 | 0 |
| CCOc1ccccc1NC(=O)C1CCCN1C(=O)OCc1ccccc1 (stereo unspecified) | 0 |
| Cc1cc(C)n(S(=O)(=O)Cc2ccccc2)n1 | 0 |
| COc1ccc2ccccc2c1CN1CCN(C)CC1 | 3 |
| CC(C)c1ncc(C(O)c2cccc3ccccc23)n1C (stereo unspecified) | 0 |

| SMILES | inhibition [%] |
| --- | --- |
| O=C(CSc1nnc(-c2cccs2)o1)N1CCOCC1 | 0 |
| COc1ccc(S(=O)(=O)N2CCN(c3ccc(C)cc3C)CC2)cc1OC | 3 |
| COc1cc2nc(SCC(=O)NC3CC3)n(CCC3=CCCCC3)c(=O)c2cc1OC | 1 |
| O=C1CCc2cc(S(=O)(=O)N3CCC(C(=O)NCc4ccccn4)CC3)ccc2N1 | 0 |
| COCCn1c(C)c(C(=O)O)sc1=S | 6 |
| O=C(NCc1nc2ccccc2[nH]1)c1ccc(Cl)c(S(=O)(=O)N2CCCC2)c1 | 1 |
| Cn1cccc1Cc1nnc(SCC(=O)Nc2ccc(F)cc2F)n1-c1ccc(F)cc1 | 4 |
| CCn1c(=O)cc(OCC(=O)NCCCN2CC(C)CC(C)C2)c2ccccc21 (stereo unspecified) | 3 |
| CCn1c(CCNC(=O)c2cccs2)nnc1SCC(=O)c1ccc(OC)cc1 | 0 |
| COc1ccc(Cl)c(NC(=O)NCCN2CCN(c3ccccc3)CC2)c1 | 0 |
| Clc1ccc(Cn2c(CN3CCCC3)nc3ccccc32)cc1 | 8 |
| CCC(C)NCC(O)COCc1ccc(Cl)cc1 (stereo unspecified) | 4 |
| O=C(CCn1nc(-c2ccc(Cl)cc2)ccc1=O)N1CCN(c2ccccn2)CC1 | 7 |
| CN(C(=O)c1c(Cl)nc2sccn12)C1CCCCC1 | 0 |
| CC(=O)Nc1ccc(S(=O)(=O)N(C2=NCC(C)S2)c2ccccc2)cc1 (stereo unspecified) | 0 |
| COc1cccc(-c2nc(CS(=O)CC(=O)NCCCOC(C)C)c(C)o2)c1 (stereo unspecified) | 2 |
| Cc1cc(C)nc(N2CCCC(C(=O)Nc3ccc4c(c3)OCO4)C2)n1 (stereo unspecified) | 0 |
| O=C(CCN1C(=O)C2C3C=CC(C3)C2C1=O)NC1CCCc2ccccc21 (stereo unspecified) | 1 |
| CN(CCO)CC(O)Cn1cnc2c1c(=O)n(C)c(=O)n2C (stereo unspecified) (tested in a mixture with another compound) | 0 |
| Cc1nc(-c2cccc(-c3noc(C)n3)c2)no1 | 0 |
| Cc1cccc2cc(CN(Cc3nnnn3Cc3ccccc3)C3CCCC3)c(=O)[nH]c12 | 0 |
| COc1ccccc1NC(=O)C1=C(C)Nc2nc(CCCO)nn2C1c1cccnc1 (stereo unspecified) | 1 |
| CCOc1cc(C(=O)NCC2CCCO2)cc(OCC)c1OCC (stereo unspecified) | 3 |
